Laboratory results taken from PubChem BioAssay AID2732 (Emory University Molecular Libraries Screening Center, 2010).
“And” between values parts separate entries of the source, which are not always exact repeats. Identical values can stand only once. The campaign covered roughly 220,000 compounds. About 8,200 (3.7%) were called active. The full list was thinned out, with actives kept by preference. Unmarked numbers belong to inactive results.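 How the source made its calls: active means compounds that reduced the stress-induced luciferase reporter signal by more than about 70% of percent inhibition (limit read from the data); inactive means the rest.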

Assay: inhibitors of CHOP promoter induction, primary screen, cell-based, unfolded protein response, luciferase reporter (AID 2732);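 further: 0% = tunicamycin plus vehicle and 100% = wells without tunicamycin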
Conditions: CHO-K1 CHOP-promoter luciferase, tunicamycin-induced, 15-18 h; at 10 µM; stronger effect = higher value

| SMILES | inhibition |
| --- | --- |
| COc1ccc(C2CC(c3ccccc3)=NN2C(=O)c2ccc(Cl)c([N+](=O)[O-])c2)cc1 (centres undefined) | -21.3% |
| CCOC(=O)CSc1nccc(N(C)C)c1C#N | 74% (active) |
| CSc1ccc(S(=O)(=O)Nc2cccc(F)c2)cc1 | 74.6% (active) |
| COc1cc(/C=N/O)cc(Br)c1OCc1cccc(Cl)c1 | 108% (active) |
| COc1ccc(NC2=CC(=S)NC(C)(C)C2)cc1 | 0.78% |
| COc1cccc(/C=N/Nc2ncc(C(F)(F)F)cc2Cl)c1O | 46.9% |
| O=S(=O)(Cc1noc(-c2ccc(OC(F)(F)F)cc2)n1)c1ccc(F)cc1 | -5.94% |
| CCOC(=O)c1ccc(N=C2SC(C(=O)NC)CC(=O)N2CCc2ccccc2)cc1 (centres undefined) | -10.9% |
| CCCCCCOC(=O)NCC(O)c1ccccc1 (centres undefined) | 1.35% |
| Cc1nn(Cc2ccc(Cl)c(Cl)c2)c(C)c1NC(=O)c1cc(C2CC2)on1 | 82.7% (active) |
| CC1(C)CCCC2=C1CC1C(=O)N(c3ccccc3)C(=O)C1C2 (centres undefined) | 12% |
| CC(=O)c1ccc2c(c1)OCCOCCOc1ccc(C(C)=O)cc1OCCOCCO2 | 1.66% |
| CN=C1C=C/C(=N/N=c2\ccn(O)cc2C)C=C1C | -15.3% |
| Cc1cc(C(=O)Nc2c(C)nn(Cc3ccccc3)c2C)on1 | 11.6% |
| CC(C)=CCc1c(O)c(CC=C(C)C)c2occ(-c3ccc(O)cc3)c(=O)c2c1O | 104% (active) |
| Cc1cccc(NC(=O)c2ccc([N+](=O)[O-])o2)c1 | -27% |
| COc1cc(NC(=O)c2cncc(-c3ccc(C#N)cc3)c2)cc(C(=O)Nc2cccc(C(F)(F)F)c2)c1 | 22.1% |
| CCCCOC(=O)c1ccc(N2C(=O)CC(N3CCN(C/C=C/c4ccccc4)CC3)C2=O)cc1 (centres undefined) | 81.1% (active) |
| Cc1ccc(S(=O)(=O)NC(=O)Nc2nc(-c3ccc(F)c(F)c3)cs2)cc1 | 1.74% |
| CCOC(=O)c1sc2nc(SC)nc(-c3ccccc3)c2c1N | -31.5% |
| CCc1ccc(S(=O)(=O)NCC(O)COc2ccc(OC)cc2)cc1 (centres undefined) | 16.3% |
| CCOc1ccc(N=C2NC(=O)S/C2=C\c2ccc(O)cc2)cc1 | 64.1% |
| CC1CC2=C(CC1/C=N/NC(N)=S)C(C)(C)CCC2 (centres undefined) | 89.8% (active) |
| Cc1cc(C)cc(OCC(=O)O/N=C(\N)Cc2ccc([N+](=O)[O-])cc2)c1 | 13.5% |
| COC(=O)c1c(C(=O)OC)c2n(c1C)CCS2 | 14.2% |

| SMILES | inhibition |
| --- | --- |
| CC1(C)Oc2ccc3ccc(=O)oc3c2/C(=C/NCCO)C1=O | 7.95% |
| CCOC(=O)N1CCN(C(=O)c2ccc(S(=O)(=O)c3ccc(C)cc3)c(NC(C)=O)c2)CC1 | 33.2% |
| CCOC(=O)C1=C(CSc2nccn2C)NC(=O)NC1c1ccc(OC)cc1 (centres undefined) | 34.2% |
| N#CCc1ccc(OC(=O)c2cccnc2)cc1 | 12.3% |
| Cc1cccc(OCCC(=O)Nc2cc(S(=O)(=O)N3CCCCC3)ccc2N2CCOCC2)c1 | 40.4% |
| Cc1nc2cc3c(cc2s1)OCO3 | 14% |
| O=C1N=C(N2CCc3ccccc3C2)S/C1=C\c1ccc(O)cc1 | -2.8% |
| O=C(O)C(NS(=O)(=O)c1cccc2nsnc12)c1ccccc1 (centres undefined) | 16% |
| Cc1nc(NCCN)c(C#N)c2c1COC(C)(C)C2 | 74.9% (active) |
| O=C(Cc1csc(Nc2nc(=S)[nH]c3ccccc23)n1)NCCCN1CCN(c2cccc(Cl)c2)CC1 | 79.8% (active) |
| Nc1c(C(=O)c2cccs2)sc2nsc(SCCN3CCCCC3)c12 | -55.6% |
| Cc1ccc(OS(=O)(=O)c2ccc(-c3csc(C)n3)s2)c(C)c1 | 22.5% |
| Cc1ccc(NC(=O)Nc2nnc(-c3ccncc3)s2)cc1 | 40.9% |
| Cc1nnc(C)c2c(C)n(N)c(C)c12 | 13.9% |
| Cc1ccc(CSc2nnc(-c3cnccn3)n2C)cc1 | -17.8% |
| COCCN(CCOC)S(=O)(=O)c1ccc(C(=O)Nc2nc3c(s2)CCc2ccccc2-3)cc1 | 82.3% (active) |
| Cc1cc(C)cc(OCC(=O)Nc2nc3ccc([N+](=O)[O-])cc3s2)c1 | 89.4% (active) |
| O=C(Nc1ccc(N2CCOCC2)nc1)c1c(F)cccc1F | -6.02% |
| NS(=O)(=O)c1ccc(NC(=O)COC(=O)c2cc3ccccc3oc2=O)cc1 | 5.84% |
| O=C(CN1CCN(Cc2ccc(F)cc2Cl)C1=O)NCc1cccs1 | 5.73% |
| Fc1ccccc1/C=C1\CCCC2=C1Nc1ncnn1C2c1ccccc1F (centres undefined) | 108% (active) |
| CCN(CC)S(=O)(=O)c1cc([N+](=O)[O-])ccc1N=Nc1c(O)n(C)c2ccccc12 | 39.2% |
| COc1ccc(-c2ccc(OC(=O)NC3CCS(=O)(=O)C3)cc2)cc1 (centres undefined) | 20.4% |
| O=C(COC(=O)c1ccccn1)Nc1cccc2ccccc12 | -19.7% |
| CCN(CC)C(=O)CN(c1cccc([N+](=O)[O-])c1)S(=O)(=O)c1ccccc1 | 0.69% |

| SMILES | inhibition |
| --- | --- |
| Nc1ccc2nn(-c3ccc(Cl)cc3)nc2c1 | 30.4% |
| CSC1=N/C(=C\c2ccc3c(c2)OCO3)C(=O)S1 | 79.4% (active) |
| COCCCNC(=O)C1CCN(c2ccc(N3CCOCC3)nn2)CC1 | -10.8% |
| CCOC(=O)c1[nH]c2c(c1C)C(=O)CC(c1ccc(N(C)C)cc1)C2 (centres undefined) | 9.42% |
| CC(=O)Nc1nc(C)c(-c2csc(Nc3ccc(S(N)(=O)=O)cc3)n2)s1 | 18.6% |
| Cc1ccc(N2C(=O)CC(Nc3cccc4ccccc34)C2=O)cc1 (centres undefined) | 74.7% (active) |
| Nc1scc[n+]1Cc1cccc2cccnc12 | 12% |
| COc1ccccc1-n1c(-c2cc(-c3ccco3)[nH]n2)n[nH]c1=S | -7.77% |
| O=C(CSc1nc2ccccc2s1)Nc1ccc(C(=O)O)cc1 | -1.84% |
| Cc1ccccc1Cn1c2ccccc2c2cnn(CC(=O)NCc3ccco3)c(=O)c21 | 90.4% (active) |
| O=C(COc1ccccc1F)NC1CC1 | 40% |
| COc1cc(/C=N/O)ccc1OCc1ccc([N+](=O)[O-])cc1 | 2.17% |
| O=C(NCC1COc2ccccc2O1)C1(c2ccccc2)CCCC1 (centres undefined) | 17.7% |
| COc1ccc(NC(=O)C2=NNC(=O)CC2)cc1S(=O)(=O)N1CCCCC1 | 14.5% |
| O=[N+]([O-])c1ccc(NCCCN2CCOCC2)c(Cl)c1 | 13% |
| Cc1ccc(NC(=S)NCc2ccccc2Cl)c(C)c1 | 21.4% |
| C=CCC(Nc1ccccc1)c1cccc(OC)c1OC (centres undefined) | 29.3% |
| O=C1C(Cc2ccc(O)cc2)NC(=S)N1Cc1ccccc1 (centres undefined) | -7.09% |
| CSCCC1NC2(C(=O)Nc3ccc(Cl)cc32)[C@@H]2C(=O)N(C3CCCC3)C(=O)[C@H]12 (some centres undefined) | 85.7% (active) |
| COc1ccc2[nH]c(=S)cc(C)c2c1 | -0.1% |
| O=C(Nc1ccc(F)c(Cl)c1)C1CCN(S(=O)(=O)c2cccnc2)CC1 | 24.3% |
| Cc1noc(C)c1COC(=O)COc1ccc(-c2ccccc2)cc1 | 10.1% |
| Cc1ccc(O)c(NC(=S)NC(=O)COc2ccc(Br)cc2)c1 | 74.2% (active) |
| Cn1nccc1CNC(=O)c1ccnn1C | -26% |
| COc1ccc(C(=O)N/N=C(\C)CC(=O)Nc2ccc(Cl)cn2)cc1 | 4.2% |

| SMILES | inhibition |
| --- | --- |
| O=C(/C=C/c1ccc(Cl)c([N+](=O)[O-])c1)c1ccc(O)cc1 | -208% |
| CCCOc1ccc(-c2nc(N)n[nH]2)cc1 | 20.8% |
| COC(=O)C(C)Sc1nc2c(c(=O)n(C)c(=O)n2C)n1Cc1cccc(C)c1 (centres undefined) | 11.8% |
| CCOc1ccc(Nc2nc(Cl)nc(N3CCN(c4ccc(OC)cc4)CC3)n2)cc1 | 72.4% (active) |
| COc1ccc(NC(=O)/C(C#N)=C\c2cc(OC)c(OCc3ccc(C(=O)O)cc3)cc2Br)cc1 | 103% (active) |
| O=C(N/N=C/c1ccco1)c1csc2c1CCCC2 | -20.7% |
| COc1ccc(CNC(=O)CCC(=O)Nc2nnc(C(C)C)s2)cc1 | 11.9% |
| CCC(C)Sc1nc(C)nc2c1c(=O)n(C)c(=O)n2C (centres undefined) | 82.4% (active) |
| Cc1nc2cccnc2nc1C | -3.08% |
| O=C(Nc1cc(C(F)(F)F)ccc1Cl)c1cc(C2CC2)on1 | 67% |
| NC(=O)c1ccc(NC(=O)COC(=O)c2ccc([N+](=O)[O-])cc2)cc1 | 4.31% |
| Cc1cnc(C(=O)OCC(=O)NCCCc2ccccc2)cn1 | 4.94% |
| CCOC(=O)c1cnc(SCc2nc(N)nc(Nc3ccc(OC)cc3)n2)nc1N | 27.6% |
| CCn1cc(C(=O)NCc2ccc3c(c2)OCO3)c2cc(OC)c(OC)cc2c1=O | 33.4% |
| Cc1ccc(-c2noc(CSc3nnc(-c4ccccc4)n3C)n2)cc1 | 66.5% |
| CCC(C)NC(=O)C1c2ccccc2Oc2ccccc21 (centres undefined) | -5.78% |
| CC(C)(C)C(=O)NNC(=O)c1ccc(Oc2cc(Cl)cc(Cl)c2)o1 | 1.32% |
| Cc1ccc(NC(=S)N2CCCC(c3ccccc3)=N2)cc1 | 16.8% |
| COc1ccc(-c2nn(C)c(=O)c3ccccc23)cc1CNC(=O)C1CCCCC1 | 4.54% |
| O=C(Cn1c[n+](CC(=O)c2ccc([N+](=O)[O-])cc2)cn1)c1ccc([N+](=O)[O-])cc1 | -15.2% and -12.2% |
| CC(/C=C/c1ccccc1)=N\NC(=O)C1CC1(C)c1ccccc1 (centres undefined) | 43.4% |
| Cc1ccc(S/C(=N\S(=O)(=O)c2ccc(Cl)cc2)c2ccccc2)cc1 | 85.7% (active) |
| CCc1cc(CNC(=O)CC2C(=O)NCCN2Cc2ccccc2C(F)(F)F)on1 (centres undefined) | 20.4% |
| O=C(NCc1ccco1)C1CCCN1S(=O)(=O)c1ccccc1C(F)(F)F (centres undefined) | 14.3% |
